Results reported in PubChem BioAssay (EPA / NIEHS).
Active and inactive are the calls of the source. Rule for the calls: active = hit-call score of the fitted dose curve at least 0.9, where 1 is the maximum; inactive = score below 0.9.

Legend:
[1] = ATG_ISRE_CIS: Attagene CIS-FACTORIAL HepG2 Assay for human Interferon Regulatory Factor 1 (IRF1) binding to an Interferon-Stimulated Response Element (ISRE) (AID 2282948); conditions: HepG2 ISRE cis-reporter (Attagene), mRNA transcription readout; actives raise or lower the signal
Outline: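 Read-out: fluorescent RT-PCR products resolved by capillary electrophoresis, reporting endogenous transcription factor activity via ISRE-driven reporter mRNA in transfected HepG2 cells dosed for 24 h; gain or loss fitted relative to DMSO.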

[2] = ATG_M_06_CIS: Attagene CIS-FACTORIAL HepG2 Assay for M06 Transcription Factor (Internal Marker) (AID 2282950); conditions: HepG2 Attagene CIS-FACTORIAL M06 internal marker reporter; actives raise or lower the signal
Outline: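 Terse: HepG2, transient MRTU transfection (FuGene 6), 24 h dosing; total RNA, oligo(dT) RT, PCR, FAM label, HpaI cut, capillary electrophoresis; bidirectional fit vs DMSO baseline; background-control endpoint.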

[3] = target: Hypoxia-inducible factor 1-alpha (Homo sapiens) (UniProt Q16665); assay: ATG_HIF1a_CIS: Attagene CIS-FACTORIAL HepG2 Assay for human Hypoxia Inducible Factor 1 (HIF1A) (AID 2282951); conditions: HepG2 Attagene cis-factorial HIF1a reporter transcription; actives raise or lower the signal
Hypoxia-inducible factor 1-alpha (Homo sapiens), sequence (Q16665 whole entry, looked up): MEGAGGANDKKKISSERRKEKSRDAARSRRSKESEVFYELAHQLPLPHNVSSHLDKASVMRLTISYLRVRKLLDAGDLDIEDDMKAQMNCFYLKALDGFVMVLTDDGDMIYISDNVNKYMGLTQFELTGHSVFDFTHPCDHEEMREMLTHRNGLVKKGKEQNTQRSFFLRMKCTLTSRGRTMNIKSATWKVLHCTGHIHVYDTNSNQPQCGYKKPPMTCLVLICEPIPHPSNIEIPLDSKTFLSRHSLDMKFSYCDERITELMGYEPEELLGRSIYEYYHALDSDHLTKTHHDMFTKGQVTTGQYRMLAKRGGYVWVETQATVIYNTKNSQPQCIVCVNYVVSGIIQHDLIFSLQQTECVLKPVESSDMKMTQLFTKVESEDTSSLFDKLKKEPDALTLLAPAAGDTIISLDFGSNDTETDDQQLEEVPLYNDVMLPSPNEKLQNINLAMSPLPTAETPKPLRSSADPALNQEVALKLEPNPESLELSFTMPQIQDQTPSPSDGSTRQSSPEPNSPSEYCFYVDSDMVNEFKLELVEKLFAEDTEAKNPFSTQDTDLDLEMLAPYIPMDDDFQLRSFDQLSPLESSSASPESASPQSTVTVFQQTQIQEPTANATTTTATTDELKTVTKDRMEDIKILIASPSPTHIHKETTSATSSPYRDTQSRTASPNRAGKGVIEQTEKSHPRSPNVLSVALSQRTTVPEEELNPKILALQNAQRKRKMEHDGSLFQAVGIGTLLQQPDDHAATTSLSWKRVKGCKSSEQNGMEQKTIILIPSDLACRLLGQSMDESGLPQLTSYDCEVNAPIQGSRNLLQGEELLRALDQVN
Outline: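 Endogenous-TF cis reporter readout, human HepG2 cells, 24 h incubation; mRNA detected via RT-PCR and capillary electrophoresis fluorescence; DMSO-normalised bidirectional fitting.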

[4] = target: Hepatocyte nuclear factor 6 (Homo sapiens) (UniProt Q9UBC0); assay: ATG_HNF6_CIS: Attagene CIS-FACTORIAL HepG2 Assay for human Hepatocyte Nuclear Factor 6 (HNF6) (AID 2282952); conditions: HepG2 Attagene cis-factorial HNF6 reporter transcription; actives raise or lower the signal
Hepatocyte nuclear factor 6 (Homo sapiens), sequence (Q9UBC0 whole entry, looked up, the tested form may be a part): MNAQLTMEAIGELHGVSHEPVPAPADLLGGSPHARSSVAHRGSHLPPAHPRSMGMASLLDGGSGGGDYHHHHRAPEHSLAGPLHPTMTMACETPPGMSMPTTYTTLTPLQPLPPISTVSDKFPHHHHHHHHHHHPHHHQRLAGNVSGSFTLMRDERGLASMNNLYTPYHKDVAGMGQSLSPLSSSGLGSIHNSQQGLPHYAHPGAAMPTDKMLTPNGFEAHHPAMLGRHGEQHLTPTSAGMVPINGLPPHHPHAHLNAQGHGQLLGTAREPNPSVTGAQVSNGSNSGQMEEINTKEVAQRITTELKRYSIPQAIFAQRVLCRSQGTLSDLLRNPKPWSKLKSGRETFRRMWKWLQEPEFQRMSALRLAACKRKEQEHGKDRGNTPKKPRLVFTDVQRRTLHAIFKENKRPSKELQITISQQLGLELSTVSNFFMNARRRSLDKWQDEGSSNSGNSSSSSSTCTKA
Outline: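 Twenty-four-hour chemical treatment of reporter-transfected HepG2 cells precedes RNA isolation, DNase-treated reverse transcription and PCR of reporter sequences. Labelled fragments are sized by capillary electrophoresis and fitted bidirectionally versus DMSO.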

[5] = target: Heat shock factor protein 1 (Homo sapiens) (UniProt Q00613); assay: ATG_HSE_CIS: Attagene CIS-FACTORIAL HepG2 Assay for human Heat Shock Transcription Factor 1 (HSE) (AID 2282953); conditions: HepG2 HSE cis-reporter, Attagene RNA transcription; actives raise or lower the signal
Heat shock factor protein 1 (Homo sapiens), sequence (Q00613 whole entry, looked up, the tested form may be a part): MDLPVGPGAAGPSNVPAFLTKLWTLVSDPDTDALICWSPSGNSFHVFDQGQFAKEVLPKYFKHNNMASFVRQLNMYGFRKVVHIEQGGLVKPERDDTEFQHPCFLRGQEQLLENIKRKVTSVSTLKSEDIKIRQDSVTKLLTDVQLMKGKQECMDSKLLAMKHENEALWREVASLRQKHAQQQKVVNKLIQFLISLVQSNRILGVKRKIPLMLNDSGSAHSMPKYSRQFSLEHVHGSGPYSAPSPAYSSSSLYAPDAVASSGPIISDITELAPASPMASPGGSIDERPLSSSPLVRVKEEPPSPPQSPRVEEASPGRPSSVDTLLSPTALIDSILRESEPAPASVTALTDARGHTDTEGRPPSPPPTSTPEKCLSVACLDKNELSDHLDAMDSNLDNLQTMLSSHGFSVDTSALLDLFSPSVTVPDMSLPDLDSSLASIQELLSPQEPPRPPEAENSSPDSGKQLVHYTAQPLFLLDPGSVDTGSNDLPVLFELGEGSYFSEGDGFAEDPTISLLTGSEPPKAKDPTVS
Outline: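 Read-out: fluorescence of reporter-specific RT-PCR fragments separated by capillary electrophoresis. HepG2 carrying transfected cis-element reporter units; 24 h dosing; activity fitted in both directions relative to DMSO baseline.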

[6] = ATG_MRE_CIS: Attagene CIS-FACTORIAL HepG2 Assay for human Metal Responsive Element (MRE) (AID 2282954); conditions: HepG2 MRE cis-reporter transcription, Attagene multiplex; actives raise or lower the signal
Outline: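 Measured here is mRNA induction from an MRE cis-element reporter in HepG2 after 24 h, quantified by fluorescence of labelled RT-PCR products on capillary electrophoresis; gain- and loss-of-signal fits use DMSO as baseline.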

[7] = ATG_M_32_CIS: Attagene CIS-FACTORIAL HepG2 Assay for M32 Transcription Factor (Internal Marker) (AID 2282949); conditions: HepG2 Attagene cis-factorial M32 reporter, mRNA; actives raise or lower the signal;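 note: background control marker of the multiplexed CIS panel rather than a real target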
Outline: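 HepG2 transfectants (cis-regulated reporter transcription units) dosed 24 h. Reporter mRNA by RT-PCR plus CE, analysed as gain or loss relative to DMSO.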

[8] = ATG_PBREM_CIS: Attagene CIS-FACTORIAL HepG2 Assay for human Phenobarbital-responsive Enhancer Module (PBREM) (AID 2282955); conditions: HepG2 PBREM cis-reporter, Attagene multiplexed transcription; actives raise or lower the signal
Outline: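 Readout: reporter mRNA, fluorescent RT-PCR fragments separated by capillary electrophoresis. System: HepG2 transiently transfected with cis-regulated reporter units. Exposure: 24 h. Analysis: bidirectional, DMSO baseline.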

## OCC(O)c1ccccc1 (stereo not given)
[1]
  outcome: inactive
[2]
  outcome: inactive
[3]
  outcome: inactive
[4]
  outcome: inactive
[5]
  outcome: inactive
[6]
  outcome: inactive

## CC(=O)NCCO
[1]
  outcome: inactive
[7]
  outcome: inactive
[2]
  outcome: inactive
[3]
  outcome: inactive
[4]
  outcome: inactive
[5]
  outcome: inactive
[6]
  outcome: inactive
[8]
  outcome: inactive

## CC/C=C\CC/C=C/CO
[1]
  outcome: inactive
[2]
  outcome: inactive
[3]
  outcome: inactive
[4]
  outcome: inactive
[8]
  outcome: inactive

## CC=Cc1ccc(OCC)c(O)c1
[1]
  outcome: inactive
[7]
  outcome: inactive
[2]
  outcome: inactive
[3]
  outcome: inactive
[4]
  outcome: inactive
[5]
  outcome: inactive
[6]
  outcome: inactive

## CC(C)CCCCCCc1ccc(OCCOCCO)cc1
[7]
  outcome: inactive
[2]
  outcome: inactive
[3]
  outcome: inactive
[4]
  outcome: inactive
[5]
  outcome: inactive
[6]
  outcome: inactive
[8]
  outcome: inactive

## CCCCC(CC)COC(C)=O (stereo not given)
[1]
  outcome: inactive
[7]
  outcome: inactive
[2]
  outcome: inactive
[3]
  outcome: inactive
[4]
  outcome: inactive
[5]
  outcome: inactive
[6]
  outcome: inactive

## CN(C)c1ccncc1
[1]
  outcome: inactive
[2]
  outcome: inactive
[3]
  outcome: inactive
[4]
  outcome: inactive
[5]
  outcome: inactive
[6]
  outcome: inactive
[8]
  outcome: inactive

## O=C1OC[C@H](Cc2cccc(O)c2)[C@H]1Cc1cccc(O)c1
[1]
  outcome: inactive
[7]
  outcome: inactive
[3]
  outcome: inactive
[4]
  outcome: inactive
[5]
  outcome: inactive
[6]
  outcome: inactive
[8]
  AC50: 33.5 µM (active)

## O=c1[nH]c(=O)c2cn[nH]c2[nH]1
[1]
  outcome: inactive
[7]
  outcome: inactive
[3]
  outcome: inactive
[4]
  outcome: inactive
[5]
  outcome: inactive
[6]
  outcome: inactive
[8]
  outcome: inactive

## CC/C=C\CCOC(=O)CC
[1]
  outcome: inactive
[7]
  outcome: inactive
[2]
  outcome: inactive
[3]
  outcome: inactive
[4]
  outcome: inactive
[5]
  outcome: inactive
[6]
  outcome: inactive

## COC(=O)c1ccc(C)cc1C1=NC(C)(C(C)C)C(=O)N1 (stereo not given) (tested in a mixture with another compound)
[7]
  outcome: inactive
[3]
  outcome: inactive
[4]
  outcome: inactive
[5]
  outcome: inactive
[6]
  outcome: inactive
[8]
  outcome: inactive

## C=C(C)C(=O)OCCOCCOCCOC(=O)C(=C)C
[1]
  outcome: inactive
[3]
  outcome: inactive
[4]
  outcome: inactive
[5]
  outcome: inactive
[6]
  outcome: inactive
[8]
  outcome: inactive

## CN1C(=O)c2ccccc2C1=O
[1]
  outcome: inactive
[7]
  outcome: inactive
[2]
  outcome: inactive
[3]
  outcome: inactive
[4]
  outcome: inactive
[5]
  outcome: inactive
[6]
  outcome: inactive

## CC(C)=CCCC(C)CC(=O)O (stereo not given)
[7]
  outcome: inactive
[2]
  outcome: inactive
[3]
  outcome: inactive
[4]
  outcome: inactive
[5]
  outcome: inactive
[6]
  outcome: inactive

## Nc1c(Cl)cc(Cl)cc1[N+](=O)[O-]
[1]
  outcome: inactive
[3]
  outcome: inactive
[4]
  outcome: inactive
[6]
  outcome: inactive

## CC1(C)O[C@@H]2[C@@H](CO[C@@]3(COS(N)(=O)=O)OC(C)(C)O[C@@H]23)O1
[1]
  outcome: inactive
[2]
  outcome: inactive
[3]
  outcome: inactive
[4]
  outcome: inactive
[5]
  outcome: inactive
[8]
  outcome: inactive

## CS(=O)(=O)OCCCCOS(C)(=O)=O
[1]
  outcome: inactive
[2]
  outcome: inactive
[3]
  outcome: inactive
[4]
  outcome: inactive
[5]
  outcome: inactive
[6]
  outcome: inactive

## CN(c1nccc(=O)[nH]1)C1CCN(c2nc3ccccc3n2Cc2ccc(F)cc2)CC1
[1]
  outcome: inactive
[2]
  outcome: inactive
[3]
  outcome: inactive
[4]
  outcome: inactive
[5]
  outcome: inactive
[6]
  AC50: 26.7 µM (active)
[8]
  outcome: inactive

## COc1ccc(N=Nc2cc(C)c(N=Nc3ccc(S(=O)(=O)O)cc3)cc2OC)cc1
[1]
  outcome: inactive
[7]
  outcome: inactive
[2]
  outcome: inactive
[3]
  outcome: inactive
[4]
  outcome: inactive
[5]
  AC50: 100 µM (active)
[6]
  outcome: inactive
[8]
  outcome: inactive

## Cc1[nH]c(=O)c(C#N)cc1-c1ccncc1
[1]
  outcome: inactive
[7]
  outcome: inactive
[2]
  outcome: inactive
[4]
  outcome: inactive
[5]
  outcome: inactive
[8]
  outcome: inactive

## Nc1ccc2c(O)cc(S(=O)(=O)O)cc2c1
[1]
  outcome: inactive
[7]
  outcome: inactive
[2]
  outcome: inactive
[3]
  outcome: inactive
[4]
  outcome: inactive
[5]
  outcome: inactive
[6]
  outcome: inactive
[8]
  outcome: inactive

## CC(C)(CO)[C@@H](O)C(=O)NCCC(=O)O
[1]
  outcome: inactive
[7]
  outcome: inactive
[2]
  outcome: inactive
[4]
  outcome: inactive
[5]
  outcome: inactive
[6]
  outcome: inactive
[8]
  outcome: inactive

## Cc1ncc([N+](=O)[O-])n1CCO
[1]
  outcome: inactive
[2]
  outcome: inactive
[4]
  outcome: inactive
[5]
  outcome: inactive
[6]
  outcome: inactive

## CCCC(=O)C(CC)Sc1ccoc1C (stereo not given)
[1]
  outcome: inactive
[7]
  outcome: inactive
[2]
  outcome: inactive
[3]
  outcome: inactive
[4]
  outcome: inactive
[5]
  outcome: inactive
[6]
  outcome: inactive
[8]
  outcome: inactive

## C=CCN(CC=C)CC=C
[2]
  outcome: inactive
[3]
  outcome: inactive
[4]
  outcome: inactive
[5]
  outcome: inactive
[6]
  outcome: inactive
[8]
  outcome: inactive

## C=C(C)CNCC
[1]
  outcome: inactive
[7]
  outcome: inactive
[3]
  outcome: inactive
[4]
  outcome: inactive
[5]
  outcome: inactive
[6]
  outcome: inactive
[8]
  outcome: inactive

## CC(C)NCC(O)COc1ccc(CC(N)=O)cc1 (stereo not given)
[1]
  outcome: inactive
[7]
  outcome: inactive
[2]
  outcome: inactive
[4]
  outcome: inactive
[5]
  outcome: inactive
[6]
  outcome: inactive

## CCCCC1(COC(=O)CCC(=O)O)C(=O)N(c2ccccc2)N(c2ccccc2)C1=O
[7]
  outcome: inactive
[2]
  outcome: inactive
[4]
  outcome: inactive
[5]
  outcome: inactive
[6]
  outcome: inactive

## O=C(Nc1ccc2c(O)c(N=Nc3ccc(N=Nc4ccc(S(=O)(=O)O)cc4)cc3)c(S(=O)(=O)O)cc2c1)c1ccccc1
[1]
  outcome: inactive
[7]
  outcome: inactive
[2]
  outcome: inactive
[3]
  outcome: inactive
[4]
  outcome: inactive
[5]
  outcome: inactive
[6]
  outcome: inactive
[8]
  outcome: inactive
